Source: PubChem BioAssay (EPA / NIEHS)
Several values for one entry are separate records, joined by “and”; a condition that tells them apart may be missing. Equal entries are not always repeated. Some structures have more than one record in an assay (separate samples or runs), and their calls can disagree. Activity calls are given as the source filed them. The calls were made as follows: active = hit-call score of the fitted dose curve at least 0.9, where 1 is the maximum; inactive = score below 0.9.

Legend:
[1] = APR_HepG2_CellLoss_72hr: Apredica 72-hour HepG2 Assay for Cell Loss (AID 2282915); details: high-content imaging
How it was run: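 HepG2 cells were exposed for 72 hr to compounds at 0.39–200 uM (ten concentrations, duplicate) in 0.5% v/v final DMSO. Nuclei were stained with Hoechst 33342 after 3.7% formaldehyde fixation, imaged at 20x, and counted; fits bidirectional versus DMSO.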

[2] = APR_HepG2_P-H2AX_72hr: Apredica 72-hour HepG2 Assay for H2AX Phosphorylation (AID 2282916); details: imaging, actives raise or lower the signal;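 also: phospho-histone H2A.x immunostain intensity per cell marking DNA damage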
How it was run: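 HepG2; cpd 0.39–200 uM ×10 conc, duplicates; 0.5% DMSO; 72 hr. Fix 3.7% formaldehyde 30 min RT, 0.5% Triton X-100 10 min. Anti-phospho-H2A.x 1:200 + Hoechst 2 ug/mL, 60 min RT; ArrayScan imaging.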

[3] = APR_HepG2_MitoMembPot_72hr: Apredica 72-hour HepG2 Assay for Mitochondrial Membrane Potential (AID 2282917); details: imaging, actives raise or lower the signal
How it was run: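 HepG2 cells exposed 72 h to compounds at 0.39–200 uM (0.5% v/v DMSO, duplicates); MitoTracker Red CMXRos 250 nM loaded 30 min before 3.7% formaldehyde fixation, imaged by HCS fluorescence. Bidirectional fit versus DMSO.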

[4] = APR_HepG2_MitoticArrest_72hr: Apredica 72-hour HepG2 Assay for Mitotic Arrest (AID 2282918); details: high-content imaging, actives raise or lower the signal
How it was run: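 HepG2, 72 hr exposure, 0.39–200 uM in duplicate, 0.5% v/v DMSO final. Formaldehyde-fixed, Triton-permeabilized, anti-phospho-histone H3/FITC plus Hoechst. ArrayScan imaging at 20x; curves fit bidirectionally against DMSO baseline.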

[5] = APR_HepG2_MicrotubuleCSK_72hr: Apredica 72-hour HepG2 Assay for Microtubule CSK Stabilty (AID 2282919); details: HepG2 microtubule cytoskeleton, high-content imaging, actives raise or lower the signal
How it was run: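 HepG2 human liver cells were dosed for 72 h at ten concentrations from 0.39 to 200 uM in duplicate (0.5% v/v DMSO final). Fixed, permeabilized cells were immunostained for alpha-tubulin (Cy5) with a Hoechst counterstain and imaged at 20x.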

[6] = APR_HepG2_P-H2AX_24hr: Apredica 24-hour HepG2 Assay for H2AX Phosphorylation (AID 2282920); details: high-content imaging, actives raise or lower the signal
How it was run: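 HCS fluorescence imaging of phospho-H2A.x immunostain (with Hoechst 33342 nuclear counterstain) in HepG2 after 24 hr compound exposure; 10 concentrations, 0.39–200 uM, duplicate wells, 0.5% v/v DMSO. Gain or loss of signal fitted relative to DMSO baseline.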

[7] = APR_HepG2_StressKinase_72hr: Apredica 72-hour HepG2 Assay for Stress Kinase (AID 2282921); details: HepG2 stress kinase (phospho-c-Jun) imaging, actives raise or lower the signal
How it was run: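 Dose 0.39–200 uM (10 pts, duplicate), 0.5% DMSO; 72 h; fix 3.7% formaldehyde 30 min RT; Triton permeabilize; anti-phospho-c-Jun/Cy3 + Hoechst 60 min RT; image 20x; fit gain/loss vs DMSO.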

[8] = APR_HepG2_StressKinase_24hr: Apredica 24-hour HepG2 Assay for Stress Kinase (AID 2282922); details: HepG2 stress kinase (phospho-c-Jun) imaging, actives raise or lower the signal
How it was run: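 HepG2 cells exposed 24 hr to compound at 0.39–200 uM (10 concentrations, duplicate), 0.5% v/v DMSO final. Fixed in 3.7% formaldehyde, permeabilized with Triton X-100, immunolabeled for phospho-c-Jun with Hoechst 33342; HCS fluorescence imaging, bidirectional fit versus DMSO.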

[9] = APR_HepG2_p53Act_72hr: Apredica 72-hour HepG2 Assay for p53 Activation (AID 2282923); details: high-content imaging, actives raise or lower the signal;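 also: average cellular p53 protein immunofluorescence intensity in HepG2 cells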
How it was run: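 10-pt conc. 0.39–200 uM, duplicate, 0.5% DMSO; 72 hr exposure; 3.7% formaldehyde fix, 0.5% Triton perm; sheep anti-p53/Cy5 + Hoechst; ArrayScan 20x, 6 images/well; gain/loss fit vs DMSO.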

[10] = APR_HepG2_MitoMass_72hr: Apredica 72-hour HepG2 Assay for Mitochondrial Mass (AID 2282924); details: high-content imaging, actives raise or lower the signal;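 also: MitoTracker Red CMXRos stain intensity per cell imaged as mitochondrial mass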
How it was run: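 HepG2 cells were exposed for 72 hr to compounds at 0.39–200 uM (ten concentrations, duplicate, 0.5% v/v DMSO final). Live cells were stained with 250 nM MitoTracker Red CMXRos for 30 min, then fixed in 3.7% formaldehyde and imaged by HCS fluorescence.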

[11] = ATG_CRE_CIS: Attagene CIS-FACTORIAL HepG2 Assay for human cAMP Responsive Element (CRE) binding protein 3 (AID 2282926); details: HepG2 CRE cis-reporter, Attagene multiplexed mRNA; actives raise or lower the signal
How it was run: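 Endogenous CRE-binding activity in HepG2 is reported through a cis-regulated transfected reporter. Following a day of exposure, mRNA levels are determined by reverse transcription PCR and fluorescent fragment analysis; fits run in both directions versus DMSO.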

[12] = biological target: CCAAT/enhancer-binding protein beta (Homo sapiens) (UniProt P17676); assay: ATG_C_EBP_CIS: Attagene CIS-FACTORIAL HepG2 Assay for human CCAAT/Enhancer Binding Protein (C/EBP) beta (AID 2282927); details: HepG2 Attagene cis-factorial transcription factor reporter; actives raise or lower the signal
How it was run: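 Chemical-treated HepG2 cells (24 h) bearing cis-regulated reporter constructs were processed for total RNA, then reverse transcription, PCR amplification, fluorescent primer extension and fragment analysis; gain- and loss-of-signal were fitted against DMSO.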

[13] = ATG_CMV_CIS: Attagene CIS-FACTORIAL HepG2 Assay for human CMV (Internal Marker) (AID 2282928); details: HepG2 CMV promoter reporter, transcription factor profiling; actives raise or lower the signal;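 also: endpoint acts as a background internal control marker rather than a target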
How it was run: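 CMV internal-marker background readout in transiently transfected HepG2 cells bearing cis-regulated reporter units. Reporter mRNA is measured 24 h after dosing by RT-PCR and capillary electrophoresis, with bidirectional fitting against DMSO.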

[14] = ATG_DR4_LXR_CIS: Attagene CIS-FACTORIAL HepG2 Assay for human Liver X Receptor (LXR), DR4 submotif (AID 2282929); details: HepG2 Attagene DR4 cis-reporter, mRNA transcription; actives raise or lower the signal
How it was run: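 DR4 cis-reporter in HepG2, 24 h exposure. Detection: RT-PCR, 6-FAM labelling, CE fragment analysis. Endpoint fitted bidirectionally, DMSO = baseline.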

[15] = biological target: Aryl hydrocarbon receptor (Homo sapiens) (UniProt P35869); assay: ATG_Ahr_CIS: Attagene CIS-FACTORIAL HepG2 Assay for human Aryl Hydrocarbon Receptor (Ahr) (AID 2282930); details: HepG2 AhR cis-factorial reporter transcription; actives raise or lower the signal
How it was run: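 Following 24 h of chemical dosing, transfected HepG2 liver cells with cis-driven reporter units were lysed for RNA; reporter mRNA was quantified via RT-PCR and capillary electrophoresis, and responses fitted bidirectionally from DMSO.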

[16] = ATG_AP_2_CIS: Attagene CIS-FACTORIAL HepG2 Assay for human Activator Protein 2 (AP-2) (AID 2282932); details: HepG2 AP-2 cis-reporter, Attagene transcription factor profiling; actives raise or lower the signal
How it was run: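 Bidirectional curve fitting against DMSO was applied to reporter mRNA signals from HepG2 cells 24 h after dosing. Cis-promoter reporter units, transiently transfected, were read by RT-PCR plus capillary electrophoresis.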

[17] = ATG_BRE_CIS: Attagene CIS-FACTORIAL HepG2 Assay for human Bone Morphogenetic Protein (BMP) Response Element (BRE) (AID 2282933); details: HepG2 BMP response element reporter, Attagene transcription factor profiling; actives raise or lower the signal
How it was run: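 After a 24 h chemical treatment, transiently transfected HepG2 cells were lysed for RNA; reporter transcripts were quantified by fluorescent RT-PCR and capillary electrophoresis, normalised to DMSO.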

[18] = biological target: Retinoic acid receptor alpha (Homo sapiens) (UniProt P10276); assay: ATG_DR5_RAR_CIS: Attagene CIS-FACTORIAL HepG2 Assay for human Retinoic Acid Receptor Alpha (RARE), DR5 submotif (AID 2282934); details: HepG2 Attagene cis-factorial RARE DR5 reporter, mRNA; actives raise or lower the signal;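 as to AC50: reporter responds to endogenous RAR alpha beta and gamma in HepG2 not RARA alone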
How it was run: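 Transfected HepG2 reporter cells are exposed to chemicals for 24 h. Then RNA is extracted and the DR5 element reporter transcript is measured by RT-PCR and capillary electrophoresis, with bidirectional curve fitting relative to DMSO.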

[19] = APR_HepG2_NuclearSize_72hr: Apredica 72-hour HepG2 Assay for Nuclear Size (AID 2282925); details: high-content imaging, actives raise or lower the signal
How it was run: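 HepG2 cells were exposed to compounds at ten concentrations from 0.39 to 200 uM (duplicate, 0.5% DMSO final) for 72 hr. After fixation in 3.7% formaldehyde, nuclei were stained with Hoechst 33342 (2 ug/mL) and imaged at 20x.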

[20] = ATG_AP_1_CIS: Attagene CIS-FACTORIAL HepG2 Assay for human Activator Protein 1 (AP-1) (AID 2282931); details: HepG2 Attagene cis-factorial AP-1 reporter mRNA; actives raise or lower the signal
How it was run: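 Cis-regulated reporter units transiently expressed in HepG2 report endogenous transcription-factor activity. Signal: reporter mRNA at 24 h, via RT-PCR and fluorescent capillary electrophoresis. Endpoint derived by bidirectional fitting, DMSO as negative control.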

Measured: AC50

CCAAT/enhancer-binding protein beta (Homo sapiens), sequence (P17676 whole entry, looked up, the tested form may be a part): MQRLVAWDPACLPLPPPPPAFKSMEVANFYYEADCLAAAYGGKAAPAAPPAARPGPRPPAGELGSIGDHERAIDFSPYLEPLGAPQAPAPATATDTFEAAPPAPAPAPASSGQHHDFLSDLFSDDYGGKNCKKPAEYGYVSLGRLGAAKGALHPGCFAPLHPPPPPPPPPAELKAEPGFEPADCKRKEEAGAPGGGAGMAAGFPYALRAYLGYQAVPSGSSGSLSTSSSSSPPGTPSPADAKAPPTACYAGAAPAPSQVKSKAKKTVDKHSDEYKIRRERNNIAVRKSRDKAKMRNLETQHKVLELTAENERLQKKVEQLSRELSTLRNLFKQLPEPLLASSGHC
Retinoic acid receptor alpha (Homo sapiens), sequence (P10276 whole entry, looked up): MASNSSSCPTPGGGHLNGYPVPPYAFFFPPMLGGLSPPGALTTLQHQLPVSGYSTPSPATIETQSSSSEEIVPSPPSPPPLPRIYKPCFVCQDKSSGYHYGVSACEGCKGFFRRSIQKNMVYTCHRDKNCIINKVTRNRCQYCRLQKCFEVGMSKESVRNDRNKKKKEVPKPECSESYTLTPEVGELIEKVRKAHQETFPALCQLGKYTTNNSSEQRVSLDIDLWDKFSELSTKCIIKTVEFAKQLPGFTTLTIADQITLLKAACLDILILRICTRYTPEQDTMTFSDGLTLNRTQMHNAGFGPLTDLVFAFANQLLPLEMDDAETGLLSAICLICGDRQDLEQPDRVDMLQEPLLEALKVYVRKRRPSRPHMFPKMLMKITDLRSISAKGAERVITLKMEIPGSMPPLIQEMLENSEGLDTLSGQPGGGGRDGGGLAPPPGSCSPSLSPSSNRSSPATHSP
Aryl hydrocarbon receptor (Homo sapiens), sequence (P35869 whole entry, looked up): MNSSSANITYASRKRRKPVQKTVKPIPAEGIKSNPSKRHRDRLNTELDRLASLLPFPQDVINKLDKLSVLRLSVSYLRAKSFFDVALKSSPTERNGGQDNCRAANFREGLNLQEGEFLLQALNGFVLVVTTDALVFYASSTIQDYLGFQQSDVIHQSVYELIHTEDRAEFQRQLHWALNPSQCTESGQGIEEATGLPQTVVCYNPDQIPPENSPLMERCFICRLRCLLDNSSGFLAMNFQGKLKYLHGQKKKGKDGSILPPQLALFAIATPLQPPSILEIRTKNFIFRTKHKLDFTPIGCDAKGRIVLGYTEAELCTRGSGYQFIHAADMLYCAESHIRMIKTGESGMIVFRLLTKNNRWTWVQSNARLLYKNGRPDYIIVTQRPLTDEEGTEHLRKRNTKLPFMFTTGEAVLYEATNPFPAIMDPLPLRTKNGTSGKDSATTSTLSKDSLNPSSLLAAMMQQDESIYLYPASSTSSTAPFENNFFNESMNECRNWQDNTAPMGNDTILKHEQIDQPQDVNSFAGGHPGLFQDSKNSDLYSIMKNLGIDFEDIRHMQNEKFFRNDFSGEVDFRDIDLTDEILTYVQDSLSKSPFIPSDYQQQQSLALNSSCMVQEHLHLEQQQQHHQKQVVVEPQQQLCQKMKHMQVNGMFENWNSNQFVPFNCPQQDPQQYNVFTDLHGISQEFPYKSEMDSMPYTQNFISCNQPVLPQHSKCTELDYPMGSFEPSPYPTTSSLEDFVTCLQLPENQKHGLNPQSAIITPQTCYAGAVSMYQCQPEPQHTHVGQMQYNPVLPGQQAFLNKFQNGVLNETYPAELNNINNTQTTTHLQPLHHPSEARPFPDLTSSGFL

O=C(OCCOCCOC(=O)c1ccccc1)c1ccccc1
active: [15] 71.3 µM
inactive: [1] | [2] | [3] | [4] | [5] | [6] | [7] | [8] | [9] | [10] | [11] | [12] | [13] | [14] | [16] | [17] | [18]

Nc1cccc2c(N)cccc12
active: [2] 36.4 µM | [3] 17.3 µM | [4] 77 µM | [6] 42.9 µM | [7] 39.9 µM | [9] 67.5 µM | [15] 2.85 µM | [20] 77.7 µM
inactive: [5] | [8] | [10] | [19] | [11] | [12] | [13] | [14] | [16] | [17] | [18]

CCCCCCC(=O)O
inactive: [1] | [2] | [3] | [4] | [5] | [6] | [7] | [8] | [9] | [10] | [11] | [12] | [13] | [14] | [15] | [20] | [16] | [17] | [18]

CC(=O)NC1(c2cccc(F)c2)CCN(CC[C@@]2(c3ccc(Cl)c(Cl)c3)CN(c3ccccc3)C(=O)CO2)CC1
active: [2] 21.8 µM | [4] 14.8 µM | [5] 37.7 µM | [6] 39.3 µM | [7] 24 µM | [9] 18.7 µM | [11] 46.6 µM | [12] 54.7 µM | [13] 45.2 µM | [14] 37.2 µM | [20] 14.5 µM | [17] 61.8 µM | [18] 62 µM
inactive: [3] | [8] | [10] | [19] | [15] | [16]

CCCCCCCCCCCCCCCS(=O)(=O)Oc1ccccc1
inactive: [2] | [3] | [4] | [5] | [6] | [7] | [8] | [9] | [10] | [19] | [11] | [12] | [13] | [14] | [15] | [20] | [16] | [17] | [18]

c1ccc2c(c1)Cc1ccccc1-2
inactive: [1] | [2] | [3] | [4] | [5] | [6] | [7] | [8] | [9] | [10] | [19] | [11] | [12] | [13] | [14] | [15] | [20] | [16] | [17] | [18]

COCC(C)OCC(C)O (stereo not given)
inactive: [2] | [3] | [4] | [5] | [6] | [7] | [8] | [9] | [10] | [19] | [11] | [12] | [13] | [14] | [15] | [16] | [17] | [18]

CC(C)(C)c1cc(C(C)(C)C)c(O)c(C(C)(C)C)c1
inactive: [2] | [3] | [4] | [5] | [6] | [7] | [8] | [10] | [11] | [12] | [13] | [15] | [16] | [17]
active: [1] 39.1 µM | [9] 0.357 µM | [13] 74.9 µM | [20] 76.4 µM and 27 µM

CC[C@H](c1ccc(O)cc1)[C@@H](CC)c1ccc(O)cc1
inactive: [1] | [2] | [3] | [4] | [5] | [6] | [7] | [8] | [9] | [10] | [19] | [11] | [12] | [15] | [16] | [17]
active: [13] 12.5 µM and 11.1 µM and 7.79 µM | [20] 11.1 µM and 7.83 µM and 9.21 µM

C#C[C@]1(O)CC[C@H]2[C@@H]3CCC4=CC(=O)CC[C@@H]4[C@H]3CC[C@@]21C
active: [15] 71.5 µM and 50 µM
inactive: [1] | [2] | [3] | [4] | [5] | [6] | [7] | [8] | [9] | [10] | [11] | [12] | [13] | [15] | [20] | [16] | [17] | [18]

CCc1ccc(CCOc2ccc(CC3SC(=O)NC3=O)cc2)nc1 (stereo not given)
inactive: [3] | [5] | [6] | [7] | [8] | [9] | [11] | [12] | [13] | [15] | [16] | [17]
active: [1] 112 µM | [2] 103 µM | [4] 103 µM | [10] 57.6 µM

CCCCCCCC(=O)O
inactive: [1] | [2] | [3] | [4] | [5] | [6] | [7] | [8] | [9] | [10] | [19] | [11] | [12] | [13] | [15] | [16] | [17]
